# Assay outcomes (PubChem)
# This is a sample that favours compounds with a hit; in the whole collection about 6.3% have one here.
# ATXN viability = cell viability loss in ATXN counter-screen; S2 cells (HEK-293 line with an ATXN2-luciferase reporter) viability, CellTiter-Fluor protease fluorescence, 24 h; Potency, µM (doses to about 56.7 µM), most hits filed as cytotoxic; 400,000 compounds, 0.49% hits; AID 651635; note: nearly all actives have a fitted effect of over 40% in size
# ATXN2 expr inh = ATXN2 expression inhibition. 360,000 compounds, 0.72% hits. Potency, µM (highest dose often 57 µM), without a hit: top-dose activity change, negative = inhibition, usual class: inhibitors. HEK-293 ATXN2-luciferase reporter, luminescence, 24 h; note: % is set by controls: 0 for no effect and ±100 for the full control effect; nearly all actives have a fitted effect of over 55% in size
#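 ATXN2-luciferase reporter cells (luciferase flanked by upstream and downstream ATXN2 gene portions) were treated 24 h at 37 °C with compounds at up to 57 uM. SteadyGlo luminescence gave expression; GF-AFC fluorescence gave viability.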
# VP16 counter = counter-screen for ROR gamma inhibitors: Gal4-VP16 reporter; 310,000 compounds, 3.5% hits; Potency, µM (series often up to 53.6 µM), for the others: at the top dose activity, negative = inhibition, usual class: inhibitors; Drosophila S2 Gal4-VP16 UAS-luciferase, luminescence, 20 h; AID 2546;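 note: Gal4-VP16 expression switched on by copper sulfate through the metallothionein promoter; % is set by controls: 0 for no effect and ±100 for the full control effect; nearly all actives have a fitted effect of over 50% in size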
# RORgamma inh = ROR gamma (mouse) transcription inhibition. P51450. Potency, µM (series often up to 53.6 µM), without a hit: top-dose activity change, negative = inhibition, actives largely listed as inhibitors. 310,000 compounds, 5.4% hits. Drosophila S2 Gal4-RORgamma UAS-luciferase reporter, 20 h; note: % is set by controls: 0 for no effect and ±100 for the full control effect; nearly all actives have a fitted effect of over 60% in size
# Target sequence (P51450 whole entry, looked up, the tested form may be a part): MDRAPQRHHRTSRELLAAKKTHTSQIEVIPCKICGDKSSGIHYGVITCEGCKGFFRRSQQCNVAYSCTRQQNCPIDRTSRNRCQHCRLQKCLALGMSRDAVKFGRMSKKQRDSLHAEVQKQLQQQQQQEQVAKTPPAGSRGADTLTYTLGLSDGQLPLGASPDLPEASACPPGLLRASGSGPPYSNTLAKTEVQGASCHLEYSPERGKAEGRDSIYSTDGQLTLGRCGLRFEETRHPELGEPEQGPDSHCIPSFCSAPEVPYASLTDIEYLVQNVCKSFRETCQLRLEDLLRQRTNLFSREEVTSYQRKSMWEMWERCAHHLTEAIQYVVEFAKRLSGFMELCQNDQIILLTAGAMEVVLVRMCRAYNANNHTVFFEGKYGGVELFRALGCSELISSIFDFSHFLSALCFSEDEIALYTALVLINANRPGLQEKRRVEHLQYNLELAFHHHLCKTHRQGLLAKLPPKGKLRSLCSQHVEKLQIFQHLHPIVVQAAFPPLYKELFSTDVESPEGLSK
#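 Luminescence from a UAS-regulated Photinus luciferase reporter in stably transfected Drosophila Schneider cells is measured; decreased signal marks ROR gamma inhibition. Fusion expression is induced by 700 uM copper sulfate for 20 hr.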
# TGFb SMAD3 inh = blocks TGF-b signaling. 410,000 compounds, 1.2% hits. HepG2 CAGA-GFP TGF-b/SMAD3 reporter, GFP fluorescence, 18 h; TGF-beta stimulated, 500 pg/mL final. AID 588855. Potency, µM (titrated, usually from 46.1 µM), for inactives: at the top dose activity, negative = inhibition, usual class: inhibitors; note: % is set by controls: 0 for no effect and ±100 for the full control effect; nearly all actives have a fitted effect of over 65% in size
#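 Cell-based qHTS in HEPG2 carrying a CAGA-GFP Smad reporter; compounds added before 500 pg/mL final TGF-beta, 18 h incubation at 37 degrees C, GFP fluorescence quantified per cell by imaging cytometry.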
# HepG2 viability = HepG2 cytotoxicity, counter-screen for TGF-b inhibitors; Potency, µM (titrated, usually from 46.1 µM), for inactives: at the top dose activity change, negative = cytotoxicity, actives largely listed as cytotoxic; HepG2 CAGA-GFP viability, ATP luminescence, 18 h; AID 588856; 410,000 compounds, 0.76% hits
#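 CellTiter-Glo luminescence gave cytotoxicity after 18 hours at 37 degrees C. The cells were HepG2 CAGA-GFP in 1% FBS DMEM, stimulated with 500 pg/mL TGF-beta after compound addition. %Activity was normalised to no-cell wells (complete cell-killing) and DMSO (no toxicity), and curves were fitted and classified.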
# * hit, by the source's call; i = inactive; ? = inconclusive; · = no result given; [ ] = remark or other dose. Calls come from the whole dose curve; as a rule, active = well fitted curve in the direction sought with a large enough effect; inconclusive = small, poorly fitted or top-dose-only effect, or another doubt; inactive = no such curve, though single readings can be large; an effect the other way counts as inactive or inconclusive. Potency is the fitted concentration of half-maximal effect.
SMILES,ATXN viability,ATXN2 expr inh,VP16 counter,RORgamma inh,TGFb SMAD3 inh,HepG2 viability
C/C(CC1CC2=C(CC1(C)C)C(C)(C)CCC2)=N\NC(N)=S (configuration not stated),·,?,3.16µM*,2µM*,7.94µM*,11.2µM*
COc1ccc(-c2oc3ncnc(NCCCN4CCOCC4)c3c2-c2ccc(OC)cc2)cc1,?,?,15.8µM*,?,-3.0%,-5.6%
CCOC(=O)c1ccc(S(=O)(=O)N2CCN(c3nc(-c4ccccc4)nc4ccccc34)CC2)cc1,·,·,·,·,-8.0%,3.0%
Cc1ccc(C(=O)N/N=C/c2ccc(-c3cccc(Cl)c3)o2)cn1,i,-29.6%,7.08µM*,5.01µM*,?,-12.2%
CC1CCc2c(sc3ncnc(SCC(=O)Nc4ccc(C(=O)O)cc4)c23)C1 (configuration not stated),i,18.8%,-0.6%,-15.1%,-6.7%,-11.0%
CC(C)CC(=O)NC(=S)Nc1ccccc1C(F)(F)F,i,4.8%,?,5.62µM*,-25.3%,-8.2%
Cc1cc(C(=O)N/N=C/c2ccc(-c3cccc(Cl)c3)o2)n[nH]1,i,-25.5%,-20.7%,-38.4%,6.9%,-34.0%
COC(=O)C1=C(C)N(Cc2ccccc2)C(=NCC(C)C)N[C@H]1c1cccc(F)c1,·,?,?,?,?,-94.6%
Oc1c(C(c2ccc(Cl)cc2)N2CCCC2)cc(Cl)c2cccnc12 (configuration not stated),i,·,?,1.41µM*,4.2%,6.1%
CCC(=O)Nc1cnc(NC(=O)c2cccc(F)c2)cc1C,i,-10.7%,?,?,12.0%,-47.7%
CCOc1ccc(NC(=S)NCc2ccc3[nH]c(C)cc3c2)cc1,?,·,10µM*,2.51µM*,?,-14.9%
CCN(Cc1ccccc1)C(=O)Cn1c(=O)n(-c2ccc(F)c(Cl)c2)c(=O)c2sc3ccccc3c21,i,2.8%,·,·,0.7%,5.9%
COc1ccc(Cl)cc1NC(=O)c1c(NCc2cccs2)sc2c1CCC(C)C2 (configuration not stated),?,?,·,·,?,-68.2%
COc1ccc2c(c1)Cc1cc(NC(=O)c3ccccc3-c3ccccc3C(=O)O)ccc1-2,i,·,·,·,-20.1%,-18.7%
Cc1ccc(S(=O)(=O)/N=C(/NC(=S)Nc2cccc(C)c2)c2ccccc2)cc1,i,30.2%,12.6µM*,?,-20.8%,-17.5%
N#Cc1nccnc1S(=O)(=O)c1cccs1,i,80.0%,3.55µM*,3.16µM*,?,-24.3%
Cc1cc(=O)[nH]c(N=N/C(=N/Nc2ccccc2C)c2ccccc2)n1,?,2.51µM*,5.01µM*,2.51µM*,-4.3%,-9.0%
CC(C)(C)CC(=O)NC(=S)Nc1ccccc1C(F)(F)F,i,18.7%,20µM*,3.16µM*,-27.4%,-46.8%
O=C(Nc1cccc(Cl)c1)N(Cc1nc2ccccc2c(=O)[nH]1)C1CCCC1,i,28.4%,?,14.1µM*,-18.6%,-26.5%
C=C1CC[C@@H]2[C@](C)(CO)[C@H](O)CC[C@@]2(C)[C@@H]1C/C=C1/C(=O)OCC1O (some centres not stated),?,?,·,·,39.9%,-12.3%
COC(=O)N/N=C/c1cn(CCOc2cccc(OC)c2)c2ccccc12,i,·,0.1%,23.9%,?,-46.8%
COc1ccc(C2=N[C@H](c3ccccc3)CO2)cc1,·,·,-5.9%[96.6 µM],15.8µM*,·,·
O=C(CC1CCC1)Nc1cccc2c([N+](=O)[O-])cccc12,i,0.8%,·,·,11.9%,-4.3%
OCc1cccc(-c2csc(C(O)(c3ccccc3)C(F)(F)F)n2)c1 (configuration not stated),?,-15.7%,·,·,-19.7%,-43.9%
O=C(Nc1ccc(S(=O)(=O)N2CCOCC2)cc1)c1ccco1,i,0.5%,1.6%,27.7%,-6.4%,-1.0%
SMILES,ATXN viability,ATXN2 expr inh,VP16 counter,RORgamma inh,TGFb SMAD3 inh,HepG2 viability
O=C(Nc1ccc(OC(F)F)cc1)c1nc(S(=O)(=O)Cc2ccccc2F)ncc1Cl,·,·,·,·,12.6µM*,11.2µM*
Cc1ccnc2c1ccc1c(C)ccnc12,·,5.32µM*,·,·,4.47µM*,15.8µM*
Cc1ccc(C)c(Cn2c(=O)n(CC3CCC(C(=O)N4CCOCC4)CC3)c(=O)c3sccc32)c1 (configuration not stated),i,9.4%,·,·,-1.5%,-0.8%
CC(N)=NCCC[C@H](N)C(=O)O,·,·,-8.6%,-2.3%,·,·
O=C(NNc1nc(-c2ccccc2)cs1)c1cccs1,i,30.8%,?,7.94µM*,-13.3%,-33.8%
CCOC(=O)CNC(=O)Nc1cc(C(=O)NCc2ccc(C(C)C)cc2)ccc1N1CCCC1,i,14.1%,·,·,-14.7%,-15.0%
Cc1ccc(N=Nc2c(C)[nH]n(-c3ccccc3)c2=O)cc1Br,i,·,?,-1.0%,-2.1%,-8.7%
Cc1cc(C)nc(SCC(=O)Nc2nc(-c3ccccc3)c(-c3ccccc3)o2)n1,?,-2.1%,20µM*,11.2µM*,3.2%,-29.2%
COc1ccc(-c2csc3nc(-c4ccccc4OC)oc(=O)c23)cc1,i,0.3%,-19.1%,11.2µM*,-0.5%,-2.5%
CNC(=S)N/N=C/c1c2ccccc2c(Cl)c2ccccc12,·,-28.9%,5.01µM*,4.47µM*,9.6%,3.5%
CCn1c(=O)cc(OCC(=O)N2CCN(c3ccccc3OC)CC2)c2ccccc21,?,-2.6%,·,·,?,-36.5%
CCOc1ccccc1CN1CCNC(=O)C1CC(=O)NCc1ccccn1 (configuration not stated),i,-1.0%,?,11.2µM*,-0.2%,-4.7%
CN[C@@H](C)C(=O)N[C@H]1CCCC[C@H]2CC[C@@H](C(=O)N[C@@H](c3ccccc3)c3cn(CCCCc4ccc(CCCCn5cc([C@@H](NC(=O)[C@@H]6CC[C@@H]7CCCC[C@H](NC(=O)[C@H](C)NC)C(=O)N76)c6ccccc6)nn5)cc4)nn3)N2C1=O,·,-2.6%,·,·,·,·
CC(=O)Nc1ccc(N2C(=O)CC(Sc3nc4ccccc4s3)C2=O)cc1 (configuration not stated),i,·,-2.2%[10 µM],2.24µM*,8.2%,-8.7%
C[C@H](CO)N1C[C@H](C)[C@@H](CN(C)C(=O)Nc2ccc(C(F)(F)F)cc2)Oc2ccc(NC(=O)Nc3ccc4c(c3)OCO4)cc2C1=O,i,-3.2%,·,·,?,2.3%
COC(=O)c1cn[nH]c1NC(=S)Nc1ccc(C)cc1Cl,i,-15.2%,3.55µM*,2.82µM*,8.8%,-6.0%
COC(=O)c1cc(C(=O)Nc2nnc(CC(C)C)s2)cc([N+](=O)[O-])c1,i,8.4%,22.4µM*,12.6µM*,-5.8%,-15.6%
O=C(CCn1cnc2ccccc2c1=O)Nc1cccc(Cl)c1Cl,0.159µM*,·,6.3%,14.4%,-14.4%,0.6%
